# Data published in PubChem BioAssay (Tox21).
# Inconclusive results are not listed. Values without a mark were called inactive. Calls of active or inactive are those of the source. Calls come from the whole dose curve; as a rule, active = well fitted activation curve with a large enough effect in the repeat runs; inconclusive = weak or mixed curves; inactive = no such curve, though single readings can be large or run the other way.
# Target: Nuclear receptor subfamily 1 group I member 2 (Homo sapiens) (UniProt O75469)
# Test: CYP3A4 induction through human pregnane X receptor (PXR) by small molecules, qHTS assay (AID 1346984); note: nearly all actives have a fitted effect of over 40% in size
# Settings: DPX-2 HepG2 PXR, CYP3A4-luciferin luminescence, 24 h; series mostly up to 46.1 µM; activation: at the top concentration
# Text: National Center for Advancing Translational Sciences [NCATS]
# NIH Chemical Genomics Center [NCGC]
# U.S. Environmental Protection Agency [EPA]
# National Institutes of Environmental Health Sciences [NIEHS]
# National Toxicology Program [NTP]
# The Pregnane X receptor (PXR), a ligand activated nuclear receptor plays a critical role in the regulation of genes involved in drug metabolism and transporters. Activation of PXR is responsible for unwanted adverse drug reactions. PXR binds xenobiotics and when compounds interact with PXR enhances the expression of CYP3A genes. Identifying the compounds with the potential for PXR activation and CYP3A4 induction can be of importance in improving the efficacy of drugs with less toxicity and avoiding drug-drug interactions.
# DPX-2 (Puracyp, Inc.) cell lines, used for screening against human PXR activation has HepG2 cells co-transfected with a PXR response element and a luciferase construct containing CYP3A4 promoter. Increase in luciferase activity can be used to identify the compounds that cause the induction of CYP3A4.
# DPX-2 cells were dispensed at 2,000 cells per well in 5uL of assay medium into white, solid-bottom 1536-well plates using a Multidrop Combi dispenser (Thermo Scientific). The assay plates were incubated at 37C for 5hr before transferring 23nL of test compounds dissolved in DMSO and positive control via Pintool station (Wako). The assay plates were incubated at 37C for 24hr. After 24hr compound treatment, 1uL of 3uM (final concentration) P450 substrate (P450-Glo CYP3A4 screening system with Luciferin-IPA, Promega) was added by a Flying Reagent Dispenser (FRD, Aurora Discovery). The assay plates were incubated for 3hr at 37C. Then 5ul One-Glo assay reagent (Promega) was added to each plate by an FRD and following 30 min incubation at room temperature, luciferase activity was quantified on a ViewLux plate reader (Perkin Elmer).
# % is set by controls: 0 for no effect and ±100 for the full control effect; potency is the fitted concentration of half-maximal effect.
SMILES,activation,Potency
C[C@@H](CO)NC(=O)[C@@H]1C=C2c3cccc4[nH]cc(c34)C[C@H]2N(C)C1,-11.2%,
CCCN1CCC[C@H](c2cccc(O)c2)C1,22%,
O=C1CN(O)C(c2ccccc2)=c2cc(Cl)ccc2=N1,-8.81%,
CNC(=O)Oc1ccccc1C(=O)Nc1ccccc1,,14.1 µM (active)
c1ccc(C2(N3CCCC3)CCCCC2)cc1,,1.58 µM (active)
C=CC[C@]1(O)CC[C@H]2[C@@H]3CCC4=CCCC[C@@H]4[C@H]3CC[C@@]21C,-14%,
O=C(NC(=O)c1c(F)cccc1F)Nc1ccc(Cl)c(Oc2ncc(C(F)(F)F)cc2Cl)c1,3.13%,
CC[N+](C)(CC)CCOC(=O)C(O)(c1ccccc1)c1ccccc1,4.64%,
Oc1cc[c]([Hg][Cl])cc1,-19.3%,
C[C@]12CC[C@H](OS(=O)(=O)O)CC1=CC[C@@H]1[C@@H]2CC[C@]2(C)C(=O)CC[C@@H]12,-7.52%,
C[C@@H]([C@H](O)c1ccccc1)N(C)C,-7.42%,
C[C@]12CC[C@H](O)C[C@H]1CC[C@@H]1[C@@H]2CC[C@]2(C)[C@@H](c3ccc(=O)oc3)C[C@H]3O[C@]132,,5.01 µM (active)
CC(C)NC(C)Cc1ccc(I)cc1 (stereo not given),-7.43%,
CO[C@H]1[C@@H](O)C[C@H](O[C@H]2[C@@H](O)C[C@H](O[C@H]3[C@@H](O)C[C@H](O[C@H]4CC[C@@]5(C)[C@H](CC[C@@H]6[C@@H]5C[C@@H](O)[C@]5(C)[C@@H](C7=CC(=O)OC7)CC[C@]65O)C4)O[C@@H]3C)O[C@@H]2C)O[C@@H]1C,-14.9%,
CC(=O)O[C@H]1CC[C@H]2[C@@H]3CCC4=CC(=O)CCC4=C3C=C[C@]12C,-3.83%,
OC[C@@H](O)[C@H]1O[C@@H]2O[C@@H](C(Cl)(Cl)Cl)O[C@@H]2[C@H]1O,-14.1%,
NCC[C@H](O)C(=O)N[C@@H]1C[C@H](N)[C@@H](O[C@H]2O[C@H](CN)[C@@H](O)[C@H](O)[C@H]2N)[C@H](O[C@@H]2O[C@H](CO)[C@@H](O)[C@H]2O)[C@H]1O,-6.55% [at 20.6 µM],
C=C[C@H]1CN2CC[C@H]1C[C@@H]2[C@@H](O)c1ccnc2ccccc12,20.4%,
N#CC1(N2CCCCC2)CCCCC1,-15%,
[H+].[H+].[Hg+2].[O-]B([O-])[O-].[c-]1ccccc1,-11.2%,

SMILES,activation,Potency
C=C[C@H]1CN2CC[C@H]1C[C@H]2[C@H](OC(=O)OCC)c1ccnc2ccc(OC)cc12,-0.253%,
COC1=CC=C2[C@H]3Cc4ccc(OC)c5c4[C@@]2(CCN3C)[C@H]1O5,6.37% [at 20.6 µM],
CNC(=O)OCC[N+](C)(C)C,-10.4%,
O=C(C[C@@H]1NCCC[C@H]1O)Cn1cnc2cc(Br)c(Cl)cc2c1=O,-0.0248%,
CCNCC(O)c1cccc(O)c1 (stereo not given),9.7% [at 20.6 µM],
C[C@@H](Cc1ccccc1)NCCC(c1ccccc1)c1ccccc1,,12.6 µM (active)
C[C@]12CC[C@H]3[C@@H](CCC4=C(O)C(=O)CC[C@@H]43)[C@@H]1CC[C@@H]2OC(=O)CCC1CCCC1,-10%,
Clc1ccc(C(Cn2ccnc2)OCc2csc3c(Cl)cccc23)c(Cl)c1 (stereo not given),,3.98 µM (active)
Cc1nnc2n1-c1ccc(Cl)cc1C(c1ccccc1)=NC2,-7.49%,
C[C@@H](Cc1ccccc1)N(C)C,3.09%,
CC(=O)[C@H]1CC[C@H]2[C@@H]3CC[C@@H]4C[C@H](O)CC[C@]4(C)[C@H]3CC[C@]12C,-1.22%,
[2H]C([2H])([2H])[C@H](N)Cc1ccccc1,0.62%,
CC(=O)OO,2.15%,
COc1ccc2c(c1)C13CCCC[C@@H]1C(C2)N(C)CC3 (stereo not given in full),1.63%,
CC(Cc1ccccc1)NC=O (stereo not given),-5.14%,
CC(N)Cc1ccc(O)cc1 (stereo not given),-0.48%,
Oc1cccc[c]1[Hg][Cl],-16.4%,
CN(C)[C@H](Cc1ccccc1)c1ccccc1,4.18%,
COc1ccc2c3c1O[C@H]1C(=O)CC[C@H]4[C@@H](C2)N(C)CC[C@]314,23%,
CC(=O)OC1CN2CCC1CC2 (stereo not given),-2.87%,
